Source: PubChem BioAssay AID449741 (Southern Research Specialized Biocontainment Screening …, 2010)
Activity calls are given as the source filed them.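 The calls were made as follows: active = inhibition above 30% at one or more tested concentrations in the dose response; inactive = inhibition below 30% at every tested concentration.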

experiment: PhoP regulon inhibitors in S. Typhimurium, late-stage follow-up, GFP fluorescence, round 4, synthesized compounds (AID 449741); settings: S. Typhimurium PhoP-regulated promoter-GFP fluorescence, 4 h; series mostly up to 150 µM

outcome, inactive:
S=C(NCc1ccc(Cl)cc1)Nc1ccccc1Br, O=C(Nc1ccc(Cl)cc1)N1CCCN(Cc2cccc(F)c2)C1, FC(F)(F)c1ccc(NC(=S)NCc2ccc(Cl)cc2)cc1, O=C(NC1CCCCC1)N1CCCN(Cc2ccccc2F)C1, FC(F)(F)c1ccccc1NC(=S)NCc1ccc(Cl)cc1, S=C(NCc1ccc(Cl)cc1)Nc1cccc(Br)c1, S=C(NCc1ccc(Cl)cc1)Nc1ccccn1, O=C(Nc1ccc(Cl)cc1)N1CCCN(Cc2cccc(Br)c2)C1, S=C(NCc1ccc(Cl)cc1)Nc1ccncn1, S=C(NCc1ccc(Cl)cc1)NC1CCOCC1, O=C(Nc1ccc(Cl)cc1)N1CCN(Cc2ccccc2F)C1, S=C(NCc1ccc(Cl)cc1)NN1CCOCC1, N#Cc1ccc(CN2CCCN(C(=O)Nc3ccc(Cl)cc3)C2)cc1, S=C(NCc1ccccc1)NCc1ccc(Cl)cc1, S=C(NCc1ccc(Cl)cc1)NC1CCCCC1, CN1CCN(C(=S)NCc2ccc(Cl)cc2)CC1, S=C(NCc1ccc(Cl)cc1)Nc1ccccc1I, S=C(NCc1ccc(Cl)cc1)Nc1ccc(I)cc1, Cc1ccccc1NC(=O)N1CCCN(Cc2ccccc2F)C1, COc1cccc(CNC(=S)Nc2ccncc2)c1
